Screening data from PubChem BioAssay.
NS1 inh: qHTS Assay for Inhibitors of Influenza NS1 Protein Function; AID 2326, 2010; Potency, µM (series often up to 46.1 µM); 270,000 compounds, 0.4% hits; further: actives are rising curves; nearly all actives have a fitted effect of over 50% in size
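In this qHTS, NS1 from influenza A is expressed in budding yeast, where it slows growth. Cells are switched from glucose to 2% galactose medium (pH 6.0, -URA), treated with compound, and growth recovery is read at OD600.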
Pf growth 96h: Primary qHTS for delayed death inhibitors of the malarial parasite plastid, 96 hour incubation; 320,000 compounds, 6.9% hits; AID 504834, 2011; Potency, µM (top dose mostly 28.7 µM), hits mostly inhibitors; P. falciparum luciferase reporter growth, 96 h; active means well fitted inhibition curve with a large enough effect; inconclusive means small, poorly fitted or top-dose-only effect, or another doubt; inactive means no such curve, though single readings can be large or run the other way
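Compounds incubated with erythrocytes infected by luciferase-expressing P. falciparum (2% hematocrit, 0.05% parasitemia final) for 96 hours, 37 C in 5% CO2. Growth inhibition scored as decreased luciferase luminescence.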
CHX counter: Cycloheximide Counterscreen for Small Molecule Inhibitors of Shiga Toxin; cell reporter, cycloheximide protein synthesis inhibition counterscreen; max response, %; 300,000 compounds, 12% hits; AID 2314, 2010; in the data active means max response mostly above about 13%, no sharp cut-off; inactive means mostly below about 14%; further: read at 38.3 µM for the half of the compounds with a filed dose
SARS PLP yeast: qHTS of Yeast-based Assay for SARS-CoV PLP; S. cerevisiae expressing SARS-CoV PLpro, growth rescue; Potency, µM (top dose mostly 32.9 µM), hits mostly activators; 330,000 compounds, 0.19% hits; further: nearly all actives have a fitted effect of over 55% in size
Pf growth 48h: Primary qHTS for delayed death inhibitors of the malarial parasite plastid, 48 hour incubation. Potency, µM (series often up to 28.7 µM), most hits filed as inhibitors. AID 504832, 2011. P. falciparum luciferase growth in erythrocytes, 48 h. 310,000 compounds, 5.9% hits; active means well fitted inhibition curve with a large enough effect; inconclusive means small, poorly fitted or top-dose-only effect, or another doubt; inactive means no such curve, though single readings can be large or run the other way
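Compounds are pin-transferred into medium, infected erythrocytes (2% hematocrit, 0.1% parasitemia final) are added, and plates sit one parasite generation at 37 C in 5% CO2. Detection reagent is then added and luminescence measured.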
Shiga inhibitor: A qHTS for Small Molecule Inhibitors of Shiga Toxin. Vero cells, Shiga toxin protein synthesis inhibition reporter. inhibition, % at 38.7 µM. 290,000 compounds, 9.2% hits. AID 2315, 2010; in the data active means inhibition mostly above about 28%, no sharp cut-off; inactive means mostly below about 43%
Numbers stand for hits; n = inactive; u = inconclusive; x = not tested or not shown; [ ] = another dose, or the depositor's remark. The list is not random: actives were taken first. Their share in the collection is about 21%. Unless noted, the call rests on the fitted dose curve.

SMILES	NS1 inh	Pf growth 96h	CHX counter	SARS PLP yeast	Pf growth 48h	Shiga inhibitor
Cc1cccc(NC(=S)Nn2cnnc2)c1C	n	u	38.4	n	n	n
O=C(NC(=S)Nc1ccccc1Cl)c1cncc(C#Cc2ccccc2)c1	n	n	n	n	n	n
N#C/C(=C\c1ccncc1)c1nc2ccccc2o1	n	n	29.5	n	n	n
Cc1ccc(-c2cc(-c3ccccc3)cc(-c3ccccc3)[n+]2-c2ccccc2)cc1	x	0.33µM	x	n	0.37µM	x
CC(C)(C)C(=O)OC/C(N)=N/OC(=O)c1ccc(Cl)cc1	n	u	24.5	n	u	n
CCOC(=O)c1cnn(-c2cc(C)c3cc(C)cc(C)c3n2)c1N	n	x	x	x	x	x
O=C(CN1C(=O)S/C(=C\c2cccs2)C1=O)Nc1ccc(O)c(C(=O)O)c1	n	10.4µM	n	n	n	n
O=C(c1cncc(Br)c1)N1CCN(S(=O)(=O)c2ccc(Cl)cc2)CC1	n	n	n	n	n	n
CCCCn1c(NCc2ccccc2NS(=O)(=O)c2ccc(C)cc2)nc2ccccc21	n	n	n	n	u	n
Oc1ccc(C(O)CNCCCCCCNCC(O)c2ccc(O)c(O)c2)cc1O (centres undefined)	x	12µM	x	x	7.57µM	x
Cc1ccc(NC(=O)OCc2cc(-c3ccccc3)on2)cc1	n	n	38	n	n	75
COc1ccc(NC(C)C(=O)Nc2ccc(C(C)(C)C)cc2)cc1Cl (centres undefined)	n	x	20.4	n	u	n
CCOc1ccccc1NC(=O)COC(=O)c1cc(C(=O)OC)cc([N+](=O)[O-])c1	n	n	n	n	n	n
O=C(N/N=C/c1ccc2c(c1)OCO2)c1ccc2ccccc2n1	x	n	26	n	n	n
CN1CCN(c2ncnc3c2cnn3C)CC1	n	n	n	n	n	n
CCCOc1ccc(NC(=O)OC2CCN(C)CC2)cc1	n	u	n	n	n	n
CCCNC(=O)CN1C(=O)NC(CCc2ccccc2)C1=O (centres undefined)	x	n	n	n	n	n
COC(=O)c1ccc(CSc2nc3ccccc3c(=O)n2Cc2ccco2)o1	n	n	15.9	n	u	n
COC(=O)N1C(=O)[C@@](CC(C)C)(c2ccccc2)N1C(=O)OC	n	n	16	n	n	n
COC1c2ccccc2C(=O)N1CCc1ccc(Cl)cc1 (centres undefined)	n	u	16	n	n	41
N#Cc1nccnc1S(=O)(=O)c1cccs1	n	n	n	n	n	n
CCn1c(=N)c(S(=O)(=O)c2ccc(C)cc2)cc2c(=O)n3ccccc3nc21	n	u	n	n	n	n
CCCCCC(=O)NNC(=O)c1c(O)c2ccccc2n(CC)c1=O	n	10.4µM	19.0	n	u	58.6
O=C(Cn1cccc1C(=O)c1ccccc1)NCc1ccc(F)cc1	n	u	16	n	n	n
Cc1ccc(NC(=O)C(OC(=O)c2cnc(C)cn2)c2ccccc2)c([N+](=O)[O-])c1 (centres undefined)	n	n	14.3	n	n	n
SMILES	NS1 inh	Pf growth 96h	CHX counter	SARS PLP yeast	Pf growth 48h	Shiga inhibitor
CC(Cc1ccccc1)NC(=O)c1ccc([N+](=O)[O-])cc1 (centres undefined)	n	u	30.0	n	n	60.7
Cc1ccc2c(c1)N=C(c1ccccc1)CC(C(Cl)Cl)=N2	n	n	37	n	n	84
CC(=O)Nc1ccc(S(=O)(=O)N(Cc2ccco2)Cc2cc3ccccc3[nH]c2=O)cc1	n	u	n	n	n	n
NS(=O)(=O)c1ccc(NC(=O)CSc2nc3ccccc3nc2N2CCOCC2)cc1	n	n	n	n	n	n
COC(=O)C(Cc1ccccc1)NC(=O)C(CC(C)C)NC(=O)OC(C)(C)C (centres undefined)	n	n	n	n	n	n
COc1cc(OC)c(S(=O)(=O)Nc2ccc(C)cn2)cc1NC(C)=O	n	n	n	n	n	n
CC(=O)c1ccc(OCC(=O)OCC(=O)NCc2ccco2)cc1	x	n	x	n	n	x
O=C(NCCN1CCN(C(=O)NC2CCCCC2)CC1)NC1CCCCC1	n	13.1µM	n	n	n	n
Clc1ccc(Sc2cc(Cl)c(Cl)cc2Cl)cc1	x	x	n	x	x	n
CC(Sc1nc2ccccc2[nH]1)C(=O)O (centres undefined)	n	n	n	n	x	n
CC(C)CCN(C(=O)c1cn2ccccc2n1)c1c(N)n(Cc2ccccc2)c(=O)[nH]c1=O	x	n	x	n	n	x
COc1ccc(-c2noc(-c3ccoc3C)n2)cc1	n	u	59.4	n	n	56.5
COc1ccc(S(=O)(=O)NCC(=O)NCc2cc(=O)n(C)c(=O)n2C)cc1C	n	u	n	n	u	n
Cc1cccc(C(=O)N/N=C/c2ccc3c(c2)OCO3)n1	n	n	n	n	n	n
Cc1ccc(O)c(C2=Nc3ccccc3N=C(c3cccs3)C2)c1	n	u	n	n	u	n
CCN(CC)c1ccc(/C=C(\C#N)C(=O)NCc2ccco2)cc1	n	u	36	n	u	43
Cc1ccc(NCC(=O)N=Nc2c(O)[nH]c3ccc([N+](=O)[O-])cc23)cc1	n	u	43.5	n	n	n
C=CCn1c(=O)c(C(=O)Nc2ccccc2S(N)(=O)=O)c(O)c2ccccc21	n	n	30.6	n	n	72.5
O=C(N/N=C/c1ccc(Sc2ccccn2)o1)c1cc2ccccc2cc1O	u	u	21.8	n	u	n
CCN1C(=NCCOC)N[C@@H](c2cccc(C(F)(F)F)c2)C(C(=O)OC)=C1C	n	2.08µM	n	n	n	n
CCCCCn1c(=O)c(C(=O)Nc2ccccc2N)c(O)c2ccccc21	n	n	n	n	4.15µM	x
COc1ccc(/C=C/C(=O)OCC(=O)Nc2c(C)cccc2C)cc1	x	n	n	n	u	n
CCOc1ccccc1C(=O)Nc1nnc(Cc2ccc(OC)c(OC)c2)s1	n	n	n	n	n	x
CCN1/C(=C2\OC(=S)N(C)C2=O)C=Cc2ccccc21	x	n	n	n	n	n
CCN(C(=O)/C=C/c1ccc2c(c1)OCO2)c1ccccc1	n	n	21	n	n	43
O=C(/C=C/c1cccc([N+](=O)[O-])c1)NCCSCc1ccc(Cl)cc1Cl	n	n	n	n	n	n
Cc1cc(N)n(-c2cc(C)c3ccccc3n2)n1	x	n	46	n	n	79
CC(C)NCC(O)COc1ccc(COCCOC(C)C)cc1 (centres undefined)	u	n	n	x	n	28
O=C(CCN1C(=O)S/C(=C\C=C\c2ccccc2)C1=O)Nc1ccc(O)cc1	n	n	32.4	n	n	52.1
CN(C)S(=O)(=O)c1cccc(NC(=O)COC(=O)c2ccc3c(c2)OCO3)c1	n	n	n	n	n	n
